Consider 14 sequences from the supplement of paper PMC10681739.

Experiment [1] concerns the target T1, ETS1 (UniProt P14921).
T1 sequence: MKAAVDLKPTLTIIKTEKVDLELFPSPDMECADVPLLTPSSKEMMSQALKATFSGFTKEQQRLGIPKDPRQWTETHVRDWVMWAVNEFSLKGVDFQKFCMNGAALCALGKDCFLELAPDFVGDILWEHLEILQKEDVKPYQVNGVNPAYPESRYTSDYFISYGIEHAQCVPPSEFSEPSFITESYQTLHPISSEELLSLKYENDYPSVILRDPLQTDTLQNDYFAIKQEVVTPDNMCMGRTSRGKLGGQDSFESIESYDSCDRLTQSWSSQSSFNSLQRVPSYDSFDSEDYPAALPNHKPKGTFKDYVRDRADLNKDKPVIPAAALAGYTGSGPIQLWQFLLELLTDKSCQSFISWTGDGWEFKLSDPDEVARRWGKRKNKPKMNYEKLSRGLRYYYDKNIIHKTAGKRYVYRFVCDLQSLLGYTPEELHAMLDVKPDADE
Description: ETS1 binding intensity (PBM fluorescence), ETS1 alone (arbitrary fluorescence units); higher = stronger binding. Conditions: ETS1 concentration 1 nM; RUNX1 concentration 0 nM.

The target in experiment [2] is T1, ETS1. Nature of the experiment: ETS1 binding intensity (PBM fluorescence) in presence of RUNX1, normalised to ETS1-only experiment (arbitrary fluorescence units); higher = stronger binding. Conditions: ETS1 concentration 1 nM; RUNX1 concentration 25 nM.

Turning to TGCAGCCGCCGCGTCCGGTCCAGCCGCAGGGCCATG, the ETS1 binding intensity in the experiment with ETS1 [1] came out at 536; in the experiment with ETS1 [2] it was 543.

For the sequence CCGTGTCAGTGAGGATGTGGGCTGCCGGGCTGGGCG, the values for the ETS1 binding intensity with ETS1 [1] and with ETS1 [2] were 491 and 753, respectively.

On to GGCTTGCCAAGAGGAAATTTGAAGCCACAATAACAT, for which the ETS1 binding intensity in the experiment with ETS1 [1] came to 808; with ETS1 [2] it was 951.

For the sequence GGGGCAGGAAACAGCGTCCTGCGCGGGTAGCCCCTG, the ETS1 binding intensity in the experiment with ETS1 [1] is 775; with ETS1 [2], 918.

Regarding ACCGGAAGGGCGGGGGCGTGGCGAGGTACCGCAGAC, the values for the ETS1 binding intensity with ETS1 [1] and with ETS1 [2] were 1170 and 2850, respectively.

As to CTTCAGGGGTGGGGCTTCCTGCCGCAGAGCCGCCTT, the ETS1 binding intensity in the experiment with ETS1 [1] is 543; with ETS1 [2] it was 557.

Regarding ACACCACTCAGGAAGACAAAGCCACACCTCACACCG, the ETS1 binding intensity worked out at 487 with ETS1 [1] and 440 with ETS1 [2].

Consider ATGACTTAGCAACATCCTGACAACCACTACATTGTC, for which the ETS1 binding intensity in the experiment with ETS1 [1] is 476; in the experiment with ETS1 [2], 420.

TTTAAGGGCGGAAAGGCTTTAGCCGCAAAATGGCTT: the ETS1 binding intensity in the experiment with ETS1 [1] was determined as 547; with ETS1 [2], 2380.

Turning to GGCCTTCTGCCTACATCCTGCGGCGCCCGCGACCCG, the values for the ETS1 binding intensity in the experiment with ETS1 [1] and in the experiment with ETS1 [2] were 679 and 593, respectively.

In the case of ACAGATGGTCCGGAACTTCAGAAAACCACTCATTGT, the figures for the ETS1 binding intensity in the experiment with ETS1 [1] and with ETS1 [2] were 583 and 592, respectively.

As to TTTCCTACAGAAGGATGTGGTTGGTGGGTTTGGTTT, the ETS1 binding intensity with ETS1 [1] came out at 619; in the experiment with ETS1 [2], 3210.

GGATGGCGGAAGAGGCGGCTGAGGCCGCAGGACGTG: the ETS1 binding intensity with ETS1 [1] came to 4630; in the experiment with ETS1 [2] it was 4800.

In the case of GCTAAAGGAAGCTCTGTACAGCTGTGGTAAGGTGGC, the figures for the ETS1 binding intensity with ETS1 [1] and with ETS1 [2] were 552 and 792, respectively.
